# Experimental data taken from PubChem BioAssay AID1851 (National Center for Advancing Translational Sciences (NCATS), 2009).
# Out of some 16,000 compounds screened, about 5,800 (36%) were called active. Inconclusive results (about 23%) are left out. Calls follow the shape of the dose curve; as a rule, active = well fitted curve in the direction sought with a large enough effect; inconclusive = small, poorly fitted or top-dose-only effect, or effect the other way; inactive = no such curve, though single readings can be large or run the other way. Some of the results follow.
# Molecular target: Cytochrome P450 2C19 (Homo sapiens) (UniProt P33261)
# Sequence (P33261 whole entry, looked up): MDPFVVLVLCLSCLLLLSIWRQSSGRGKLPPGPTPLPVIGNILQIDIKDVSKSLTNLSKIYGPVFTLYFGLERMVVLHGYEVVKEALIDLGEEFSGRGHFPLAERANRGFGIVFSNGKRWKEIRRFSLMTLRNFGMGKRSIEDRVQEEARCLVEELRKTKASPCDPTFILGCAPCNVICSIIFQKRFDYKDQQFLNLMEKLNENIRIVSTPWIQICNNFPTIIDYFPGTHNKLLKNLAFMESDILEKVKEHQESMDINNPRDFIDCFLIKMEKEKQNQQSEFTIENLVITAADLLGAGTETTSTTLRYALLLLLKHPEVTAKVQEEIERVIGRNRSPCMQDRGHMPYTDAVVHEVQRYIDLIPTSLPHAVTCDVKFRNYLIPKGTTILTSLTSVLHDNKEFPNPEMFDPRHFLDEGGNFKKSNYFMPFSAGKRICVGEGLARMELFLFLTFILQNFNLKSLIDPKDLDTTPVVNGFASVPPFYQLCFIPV
# Experiment: Cytochrome panel assay with activity outcomes
# Details: recombinant CYP, pro-luciferin dealkylation, luminescence, p450-cyp2c19; series mostly up to 57.1 µM; activity, negative = inhibition: at the top concentration
# % is scaled to controls: 0 for no effect and ±100 for the full control effect.
Compound,AC50,"activity, negative = inhibition"
C[C@@H](C(=O)Nc1ccc2ccccc2c1)[C@H]1C[C@]1(C)[C@H](NC(=O)Oc1ccc(F)cc1)c1ccccc1,,-37.1% (inactive)
CC1(C)[C@@H]2CC[C@@]1(CS(=O)(=O)Nc1ccccc1)C(=O)C2,2 µM (active),
COc1ccc(NC(=O)CSc2nc3ccccc3c(=O)n2CCC(=O)N2CCCCC2)cc1,0.794 µM (active),
c1nc(NC2CCNCC2)c2cc(-c3ccoc3)ccc2n1,,-44.8% (inactive)
CCCCC1(C)Nc2ccccc2-c2nc3ccccc3n21 (configuration not stated),0.708 µM (active),
CS(=O)(=O)N1CC(C(=O)NC2CC2)Oc2ccc(Cl)cc21 (configuration not stated),7.08 µM (active),
C/C(=N\Nc1ccc([N+](=O)[O-])cc1)c1cccc(N)c1,1.26 µM (active),
O=S(=O)(c1ccccc1)N1CCC2(CCN(C(c3ccccc3)c3ccccc3)CC2)CC1,,7.59% (inactive)
O[C@@H](c1ccccc1)C1CCN(CCc2ccccc2)CC1,,-43.7% (inactive)
O=C(NCC1CCCO1)c1cc(-c2ccc(Cl)cc2Cl)on1 (configuration not stated),15.8 µM (active),
CCN(CC)CCC(=O)Nc1ccc2c(c1)N(C(=O)CN(CC)CC)c1ccccc1CC2,,-22.9% (inactive)
CCOC(=O)c1c(N2C(=O)Nc3cc(Cl)c(Cl)cc3N2O)sc2c1CCCCC2,,-110% (inactive)
Cc1cccc(NC2=NC(=S)N(c3ccc(C(=O)O)cc3)C23CCCCC3)c1,,-54.6% (inactive)
O=C(Cn1c(=O)n(Cc2ccco2)c(=O)c2c3c(sc21)CCCCC3)c1ccccc1,7.08 µM (active),
O=C(c1coc2ccccc2c1=O)N1CCN(c2cccc(C(F)(F)F)c2)CC1,14.1 µM (active),
CCCCC(C=O)NC(=O)C(CC(C)C)NC(=O)OCc1ccccc1 (configuration not stated),10 µM (active),
NC(=O)Nc1n[nH]c(-c2ccccc2)n1,,13.8% [at 11.4 µM] (inactive)
CSc1nc2ccccc2cc1/C=C(\C#N)c1cccc(Cl)c1,15.8 µM (active),
Cc1ccc(-[n+]2cc(=O)o[nH]2)cc1,,-19.9% [at 11.4 µM] (inactive)
C[C@@H](C(=O)Nc1ccc2ccccc2c1)[C@@H]1C[C@@]1(C)[C@@H](N)c1ccccc1,,-33.6% (inactive)
Cc1ccc(C)c(Cn2cnc3c(cnn3C(C)(C)C)c2=O)c1,0.398 µM (active),
O=C1C(Cl)=C(Nc2ccc(S(=O)(=O)Nc3ccccn3)cc2)C(=O)c2ccccc21,0.794 µM (active),
Cc1cc(NC(=O)c2ccccc2Cl)c(C(C)C)cc1O,3.98 µM (active),
O=c1c(-c2ccc(F)cc2)nc2cnc(N3CCOCC3)nc2n1C1CC1,,2.66% (inactive)
Cc1c(C(=O)O)oc2ccc(S(=O)(=O)NCc3ccc4c(c3)OCO4)cc12,,-49.5% (inactive)

Compound,AC50,"activity, negative = inhibition"
COc1ccc(/C(C#N)=C/c2c(-c3ccc(Cl)cc3)nc3c(C)cccn23)cc1,3.16 µM (active),
COc1ccc(-c2csc(-n3ncc(-c4cccs4)c3N)n2)cc1,,-7.82% (inactive)
c1cncc(-c2cncnc2NCc2cccs2)c1,,-41.8% (inactive)
CCOC(=O)CC1NC(=O)c2ccccc21 (configuration not stated),,-29.3% (inactive)
O=c1c(-c2ccccc2)nc2cnc(N3CCOCC3)nc2n1C1CC1,,-27.1% (inactive)
CCNc1ncc2nc(C)c(=O)n(Cc3cccs3)c2n1,,-27.9% (inactive)
COc1cc(OC)c2c(c1)C(=O)c1cc(OC)cc(OC)c1C2=O,,-6.51% (inactive)
CN(C)CCn1c(C(=O)O)cc2ccccc21,,31.4% (inactive)
COCCn1c(C)cc2c(c1=O)C(c1ccccc1F)C(C#N)=C(N)O2 (configuration not stated),,17.4% (inactive)
CCN1C(=O)[C@H]2[C@H]3[C@H](O)[C@H](O)C/C(=N/OC[C@@H](C)[C@H](OCc4ccccc4)C(C)C)[C@@H]3CC[C@@H]2C1=O,,-18.6% [at 11.4 µM] (inactive)
c1coc(CN2CCN(C(c3cccs3)c3nnnn3C3CCCC3)CC2)c1 (configuration not stated),10 µM (active),
Nc1nc(N)c2[nH]cnc2n1 (tested in a mixture with another compound),,6.99% [at 11.4 µM] (inactive)
CC1(C)CCC(NC(=O)[C@H](N)CCC(=O)O)CC1,,12.9% (inactive)
CCCCN(C)S(=O)(=O)c1ccc(C(=O)Nc2nnc(CSC)o2)cc1,,-9.3% (inactive)
COn1c(SCc2ccc(C)cc2C)nc2ccccc2c1=O,3.55 µM (active),
CCN1C(=O)c2cccc3c(NC(=O)c4cccc(N5C(=O)CCC5=O)c4)ccc1c23,,-13.5% (inactive)
O=C(c1ccncc1)N1CCC2(CCCN(Cc3ccccc3)C2)CC1,,-1.19% (inactive)
COc1ccc(COC(=O)N/N=C2/C[C@@H](O)[C@@H](O)[C@@H]3[C@H]4C(=O)N(c5ccc(F)cc5F)C(=O)[C@@H]4CC[C@H]23)cc1,,31.9% [at 11.4 µM] (inactive)
O=C(Nc1ccccc1)N(Cc1ccccc1)CC(O)C(F)(F)F (configuration not stated),5.01 µM (active),
CSc1cccc(NC(=O)Cn2cccc2)c1,6.31 µM (active),
CC(=O)NCCc1c[nH]c2ccc(O)cc12,,-18.6% (inactive)
C[C@@H](CN1CCC(Cc2ccccc2)CC1)[C@H](O)c1ccc(O)cc1,,15.6% (inactive)
CCOC(=O)N/N=C1/C[C@@H](O)[C@@H](O)[C@@H]2[C@@H]3C(=O)N(Cc4ccccc4)C(=O)[C@H]3CC[C@H]12,,10.9% [at 11.4 µM] (inactive)
CCNc1ncc2nc(-c3cccs3)c(=O)n(CCC#N)c2n1,,-20.2% (inactive)
Cc1cc(C)c(C#N)c(SCc2cc3c(cc2Cl)OCO3)n1,6.31 µM (active),

Compound,AC50,"activity, negative = inhibition"
CC[N+](C)(C)c1cccc(O)c1,,3.62% (inactive)
CCc1nnc2sc(-c3ccc(NC(=O)c4ccco4)cc3)nn12,28.2 µM (active),
Cc1cc([N+](=O)[O-])c(C)c(Br)c1C,,8.85% [at 11.4 µM] (inactive)
Cc1c(NCc2cc(Cl)ccc2O)c(=O)n(-c2ccccc2)n1C,5.62 µM (active),
CN(C)Cc1ccccc1-c1ccc2ncnc(NCc3ccccc3)c2c1,,-37.6% (inactive)
CN1CCN(c2ncc3nc(CCc4ccccc4)c(=O)n(Cc4ccc(F)cc4)c3n2)CC1,,-34.9% (inactive)
CCOC(=O)N1CCN(c2nc(-c3ccco3)cc(C(F)(F)F)n2)CC1,4.47 µM (active),
COc1cccc(CN2C(=O)N(C(C)C)C(N(O)C(=O)NC(C)C)C2(C)C)c1OC (configuration not stated),14.1 µM (active),
O=C(CCCn1c(=S)[nH]c2cc3c(cc2c1=O)OCO3)N1CCN(c2ncccn2)CC1,22.4 µM (active),
CCCCNC(=S)NNC(=O)CCn1nc(C)c(Br)c1C,11.2 µM (active),
N#CC(=C(/N)Sc1ccccc1N)/C(C#N)=C(/N)Sc1ccccc1N,,-43% (inactive)
O=C(NNC(=O)C1CCN(S(=O)(=O)c2ccc(Cl)cc2)CC1)c1ccc(Cl)cc1,,22.2% (inactive)
CC1=C(C(=O)Nc2cccnc2)C(c2cccnc2)n2nc(-c3cccs3)nc2N1 (configuration not stated),11.2 µM (active),
CC(C)(C)C(=O)OCOC(=O)[C@@H]1N2C(=O)[C@@H](NC(=O)[C@H](N)c3ccccc3)[C@H]2SC1(C)C,,-7.95% [at 25.6 µM] (inactive)
O=C(O)CCC(=O)N1CCc2cc(S(=O)(=O)N3CCCCC3)ccc21,,-17% (inactive)
Cn1c(=O)n2n(c1=O)[C@H]1[C@H](O)[C@H]3O[C@H]3C(=O)[C@H]1CC2,,20.1% [at 11.4 µM] (inactive)
CC1=C(C(=O)O)N2C(=O)C(NC(=O)c3ccn(C)n3)C2SC1 (configuration not stated),25.1 µM (active),
CCOC(=O)Nc1ccc(C(=O)Oc2ccccc2)c(O)c1,3.55 µM (active),
CCNC(=O)C1CC(=O)OC12CCCCC2 (configuration not stated),,-10.2% (inactive)
CC(C)=CCC/C(C)=C/CO/N=C1/C[C@@H](O)[C@@H](O)[C@@H]2[C@@H]3C(=O)N(C(C)(C)C)C(=O)[C@H]3CC[C@H]12,,12.2% [at 11.4 µM] (inactive)
O=C(NC(NCc1ccccc1)C(Cl)(Cl)Cl)c1cccnc1 (configuration not stated),4.47 µM (active),
CC(C)NC(=O)N1CCCC2(CCN(C(=O)c3cccn3C)CC2)C1,,-5.61% (inactive)
C[C@@H]1NCC[C@H](CC(=O)O)[C@H]1CC(=O)O,,4.52% [at 11.4 µM] (inactive)
c1ccc(CSCCc2ccncc2)cc1,0.1 µM (active),
COc1ccc(C(=O)N2CCC3(CCCN(C)C3)CC2)cc1,,-24.1% (inactive)

Compound,AC50,"activity, negative = inhibition"
O=C(c1ccco1)N1CCC2(CC1)CCN(c1ccccc1)CC2,,-29.3% (inactive)
CCN=C1NN=C(c2ccc(C)cc2)CS1,10 µM (active),
CCn1c2ccccc2c2cc(NC(=O)C/C(C)=N/NC(=O)c3ccccc3N)ccc21,2.24 µM (active),
Cc1[nH]nc(Nc2ccccc2)c1[N+](=O)[O-],14.1 µM (active),
CC(=O)OC[C@H]1O[C@@H](O/N=C(\C)CCN2CCCc3nc(C)c(C)cc32)[C@H](OC(C)=O)[C@@H](OC(C)=O)[C@H]1OC(C)=O,,-24.1% [at 11.4 µM] (inactive)
O=C(O)c1c2c(c(O)c3c1CN(C1CCCCC1)CO3)OCN(C1CCCCC1)C2,,22.2% [at 11.4 µM] (inactive)
Cc1noc(C)c1C(=O)N1CCC2(CCCN(Cc3nccs3)C2)CC1,,-39.5% (inactive)
CC1=C(C(N)=O)C(c2ccccn2)n2nc(SCc3ccccc3Cl)nc2N1 (configuration not stated),,-88% (inactive)
CCCNS(=O)(=O)c1ccc(OCC(=O)OC)cc1,10 µM (active),
O=C(OC1CCN(c2ncc(C(F)(F)F)cc2Cl)CC1)c1ccccc1,11.2 µM (active),
O=C(Nc1cccc(F)c1)N1CCCC2(CCN(C(=O)c3cc(C(F)(F)F)cc(C(F)(F)F)c3)CC2)C1,,-20.2% (inactive)
CCCCOC(=O)c1cc2c(cn1)[nH]c1ccccc12,5.01 µM (active),
CCc1ccc(C(C(=O)NCc2ccc(OC)cc2)N(CCOC)C(=O)Cc2cccs2)cc1 (configuration not stated),5.62 µM (active),
FC(F)(F)c1ccccc1-c1cc(NCc2cccnc2)ncn1,10 µM (active),
COc1ccc(-n2c(N)c(C(=O)NCc3ccco3)sc2=S)cc1,17.8 µM (active),
COc1ccccc1CNc1ccnc(-c2ccc3c(c2)OCO3)n1,3.16 µM (active),
O=C(Cc1ccccc1)N/N=C\c1ccc(Br)o1,10 µM (active),
CC(=O)n1c(COS(C)(=O)=O)nc2ccccc21,,6.98% [at 11.4 µM] (inactive)
COC(Cc1nnc(SC)n1-c1ccc(Cl)cc1)OC,,-9.57% (inactive)
O=C(N[C@@H](Cc1ccccc1)C(=O)CCl)OCc1ccccc1,5.01 µM (active),
CCC(Sc1nc2n[nH]c(C)c2c(=N)n1-c1cccc(Cl)c1)C(=O)NCCOC (configuration not stated),10 µM (active),
CCCC[C@@H]1C[C@H]1C(NC(=O)c1ccccc1)c1ccc(-c2ccccc2)cc1 (some centres not stated),,9.73% (inactive)
